Activity calls are given as the source filed them. How the source made its calls: active means hit-call score of the fitted dose curve at least 0.9, where 1 is the maximum; inactive means score below 0.9.
biological target: Hepatocyte nuclear factor 3-beta (Homo sapiens) (UniProt Q9Y261); experiment: ATG_FoxA2_CIS: Attagene CIS-FACTORIAL HepG2 Assay for human Forkhead box A2 (FOXA2) (AID 2282942); conditions: HepG2 cis-reporter transcription factor activity, 24 h; actives raise or lower the signal
Sequence (Q9Y261 whole entry, looked up): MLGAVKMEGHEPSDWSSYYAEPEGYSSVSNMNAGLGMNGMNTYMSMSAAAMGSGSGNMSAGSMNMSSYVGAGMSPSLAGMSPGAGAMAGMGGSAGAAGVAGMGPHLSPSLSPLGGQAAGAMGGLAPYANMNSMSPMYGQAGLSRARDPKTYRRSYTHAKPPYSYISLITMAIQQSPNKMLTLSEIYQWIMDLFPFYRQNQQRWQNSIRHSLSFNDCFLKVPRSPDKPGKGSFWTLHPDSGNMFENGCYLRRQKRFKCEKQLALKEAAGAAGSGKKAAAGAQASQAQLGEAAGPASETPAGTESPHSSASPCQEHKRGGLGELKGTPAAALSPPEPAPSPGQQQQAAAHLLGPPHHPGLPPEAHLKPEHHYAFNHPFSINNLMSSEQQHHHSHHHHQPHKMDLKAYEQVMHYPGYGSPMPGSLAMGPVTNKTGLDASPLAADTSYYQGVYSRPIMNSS
Procedure: ATG_CIS is a cell-based, multiplexed-readout assay that uses HepG2, a human liver cell line, with measurements taken at 24 hours after chemical dosing in a 24-well plate.ATG_FoxA2_CIS is one of 52 assay component(s) measured or calculated from the ATG_CIS assay. It is designed to make measurements of mRNA induction, a form of inducible reporter, as detected with fluorescence intensity signals by Reverse transcription polymerase chain reaction (RT-PCR) and Capillary electrophoresis technology.Data from the assay component ATG_FoxA2_CIS was analyzed into 1 assay endpoint. This assay endpoint, ATG_FoxA2_CIS, was analyzed with bidirectional fitting relative to DMSO as the negative control and baseline of activity. Using a type of inducible reporter, measures of mRNA for gain or loss-of-signal activity can be used to understand the reporter gene at the transcription factor-level as they relate to the gene FOXA2. Furthermore, this assay endpoint can be referred to as a primary readout, because this assay has produced multiple assay endpoints where this one serves a reporter gene function. To generalize the intended target to other relatable targets, this assay endpoint is annotated to the dna binding intended target family, where the subfamily is forkhead box protein.
Human liver HepG2 cells are transiently transfected with multiple reporter transcription units (MRTUs) in 6-well plates using FuGene 6 reagent (Roche; 3 ml FuGene/1 mg DNA). The MRTU constructs are regulated by a cis-regulating element (promoter). […] A major difference between the CIS and TRANS system is that in CIS activities of endogenous TFs are measured, whereas the TRANS assay evaluates changes in activities of exogenous, chimeric NR-Gal4 proteins. […] At the end of 24 hour incubation, total RNA was isolated using TriZol reagent (Invitrogen). The isolated RNA is then reverse-transcribed using oligo(dT) primer and Mo-MLV reverse transcriptase (Invitrogen) with DNAse I (Ambion) treatment for 30 min. The one-tenth of the produced cDNA was amplified by PCR using Taq DNA polymerase (Invitrogen) and two reporter sequence-specific primers. The PCR products were fluorescently labeled by primer extension with 6-arboxyfluorescein (6-FAM) 5'-labeled reporter sequence-specific primer (2 min at 95 C, 20 s at 68 C and 10 min at 72 C) and these products were digested with 5U of HpaI (New England Biolabs) for 2h at 37 C. The fragments were purified using Qiaquick PCR columns (Qiagen), analyzed on an ABI 3130xL genetic analyzer (Applied Biosystems) with peak positions identified by using a set of X-rhodamine (ROX)-labeled MapMarker1000 molecular weight standards (BioVentures). The raw capillary electrophoresis data was processed using Attagraph software (Attagene).

Row | Structure (SMILES) | outcome | AC50
1 | CC1=C(CC(=O)O)c2cc(F)ccc2/C1=C\c1ccc(S(C)=O)cc1 (stereo not given) | inactive | –
2 | O=C(O)c1cc(Cl)cc(Cl)c1O | inactive | –
3 | O=[N+]([O-])c1ccccc1C(F)(F)F | inactive | –
4 | CCCCCCC1CCCC(=O)O1 (stereo not given) | inactive | –
5 | OCCOCCOCCOCCOCCO | inactive | –
6 | CCCOCCC | inactive | –
7 | O=C(O)c1nc(Cl)c(Cl)c(Cl)c1Cl | inactive | –
8 | Clc1ccccn1 | inactive | –
9 | NC(=O)c1ccc([N+](=O)[O-])cc1Cl | inactive | –
10 | C=C1CC[C@H]2C[C@@H]1C2(C)C | inactive | –
11 | C=C(C)C(=O)OCCCCCC | inactive | –
12 | Oc1cccc2ccccc12 | inactive | –
13 | CCOC(=O)CC(=O)OCC | inactive | –
14 | CCCCCCCCCCCCCCCCCC[N+](C)(C)C | – | 45.4 µM (active)
15 | F[B-](F)(F)F | inactive | –
16 | O=C1NC(=O)C2CC=CCC12 (stereo not given) | inactive | –
17 | CC(C)CC(=O)CC(C)CC(C)C (stereo not given) | inactive | –
18 | CC(=O)c1nccs1 | inactive | –
19 | CC(=O)CCc1ccccc1 | inactive | –
20 | O=[N+]([O-])c1ccc2nc[nH]c2c1 | inactive | –

Row | Structure (SMILES) | outcome | AC50
21 | O=C(O)Cc1c[nH]c2ccccc12 | inactive | –
22 | C1=CCC=C1 | inactive | –
23 | NC(N)=Nc1nc(CSCCC(N)=NS(N)(=O)=O)cs1 | inactive | –
24 | c1ccc(CNc2ncnc3nc[nH]c23)cc1 | inactive | –
25 | CCCc1c(OCCCCc2nn[nH]n2)ccc(C(C)=O)c1O | inactive | –
26 | Cc1cc(O)cc(C)c1Cl | inactive | –
27 | O=S(=O)(O)c1cccc2ccccc12 | inactive | –
28 | Clc1ccc(Sc2cc(Cl)c(Cl)cc2Cl)cc1 | inactive | –
29 | O=C(OCc1ccccc1)c1ccccc1 | inactive | –
30 | Cc1cc(-n2nc3ccc(Cl)cc3n2)c(O)c(C(C)(C)C)c1 | inactive | –
31 | O=C(C(=O)c1ccccc1)c1ccccc1 | inactive | –
32 | CCCCC(CC)COC(=O)CS (stereo not given) | inactive | –
33 | C=CC(C)(CCC=C(C)C)OC(=O)c1ccccc1 (stereo not given) | inactive | –
34 | CCOc1ccc2c(c1)C(C)CC(C)(C)N2 (stereo not given) | inactive | –
35 | COCCCN | inactive | –
36 | CC(C)(Oc1ccc(Cl)cc1)C(=O)O | inactive | –
37 | CCCCOC(=O)COc1ccc(Cl)cc1Cl | inactive | –
38 | CC/C=C\CCO | inactive | –
39 | CCC(C)=NO | inactive | –
40 | CCCC(=O)OC/C=C(\C)CCC=C(C)C | inactive | –

— PubChem BioAssay (EPA / NIEHS)
